# Source: PubChem BioAssay
# For part of these data: Entries with a potency or affinity are not part of this list. Calls of active or inactive are those of the source. Unless noted, no rule for the calls is given here.
# Key:
# [1] = molecular target: Cell division control protein 42 homolog (Homo sapiens) (UniProt P60953); experiment: inhibition of fluorescent GTP binding to constitutively active Cdc42 – biochemical, multiplex bead flow cytometry, Bodipy-FL-GTP, dose response (AID 1333;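 active = fitted half-maximal concentration within the tested dose range, moderate curve steepness, a statistically real signal drop, and little compound fluorescence or tag-binding interference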)
# Cell division control protein 42 homolog (Homo sapiens), sequence (P60953 whole entry, looked up): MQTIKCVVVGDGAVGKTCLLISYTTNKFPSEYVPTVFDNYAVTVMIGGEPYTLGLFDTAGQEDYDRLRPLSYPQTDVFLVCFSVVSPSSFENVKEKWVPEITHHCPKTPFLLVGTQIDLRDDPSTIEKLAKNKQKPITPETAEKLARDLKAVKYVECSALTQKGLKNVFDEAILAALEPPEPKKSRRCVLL
# [2] = molecular target: Cell division control protein 42 homolog (Homo sapiens) (UniProt P60953); experiment: inhibition of fluorescent GTP binding to wildtype Cdc42 – biochemical, multiplex bead flow cytometry, Bodipy-FL-GTP, dose response (AID 1334;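 active = fitted half-maximal concentration within the tested range, moderate curve steepness, significant signal drop, and little compound fluorescence or bead-linkage interference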); settings: bead-based flow cytometry, Bodipy-FL-GTP binding to GST-Cdc42; at 100 µM (top of the series) unless noted
# [3] = molecular target: GTPase HRas (Homo sapiens) (UniProt P01112); experiment: Ras wt fluorescent GTP loading blockade – biochemical, wildtype, multiplex bead flow cytometry, dose response (AID 1335;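 active = fitted half-maximal concentration within 10 nM to 100 µM, steepness 0.5 to 2, significant signal drop, low assay interference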); settings: bead-based flow cytometry, Bodipy-GTP binding to GST-Ras; at 100 µM (top of the series) unless noted
# GTPase HRas (Homo sapiens), sequence (P01112 whole entry, looked up): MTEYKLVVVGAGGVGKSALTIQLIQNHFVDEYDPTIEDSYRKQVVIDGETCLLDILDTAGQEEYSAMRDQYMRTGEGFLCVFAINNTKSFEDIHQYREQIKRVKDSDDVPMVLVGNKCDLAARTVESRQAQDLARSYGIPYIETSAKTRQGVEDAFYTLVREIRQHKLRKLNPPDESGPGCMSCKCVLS
# [4] = test system: Ras-related protein Rab-7a (dog), GTP binding; experiment: blockers of fluorescent GTP binding to Rab7 – biochemical, wildtype, multiplex bead flow cytometry, dose response (AID 1336)
# [5] = molecular target: Ras-related C3 botulinum toxin substrate 1 (Homo sapiens) (UniProt P63000); experiment: inhibition of wildtype Rac1 nucleotide loading – biochemical, multiplex bead flow cytometry, dose response (AID 1340;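 active = dose curve with midpoint inside tested range, moderate steepness, plateau gap beyond fit error, low compound glow and bead-link interference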); settings: GST-Rac1 beads, Bodipy-FL-GTP binding; at 100 µM (top of the series) unless noted
# [6] = molecular target: GTPase HRas (Homo sapiens) (UniProt P01112); experiment: blockade of GTP loading onto mutant Ras – biochemical, activated mutant, multiplex bead flow cytometry, dose response (AID 1341;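 active = dose-response curve with midpoint inside the tested range, moderate steepness, significant amplitude and little compound fluorescence or bead-attachment interference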;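 also: GST-tagged constitutively activated Ras mutant immobilized on beads and multiplexed with other GTPases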)
SMILES,outcome [1],"fluorescence, percent of control (lower = inhibition) [2]","GTP binding, percent of control [3]",outcome [4],"GTP binding signal, raw median fluorescence (lower = inhibition) (MCF (arbitrary fluorescence units)) [5]",outcome [6]
O=C(CSc1ncccc1C(=O)O)c1ccc2ccccc2c1,inactive,48.7%,66.6%,inactive,0,inactive
O=C(CCc1nnc(-c2ccc3c(c2)OCO3)o1)N1CCC(c2ccc(F)cc2)C1 (stereo not drawn),inactive,36.1%,88.1%,inactive,303,inactive
O=C(C#Cc1ccccc1)c1ccc([N+](=O)[O-])cc1,inactive,25.5%,74.2%,inactive,264,inactive
O=C(O)c1ccc(CNCc2cccc(Br)c2)s1,inactive,62.4%,89.5%,inactive,33.7,inactive
O=C(O)c1nnn(Cc2ccc(Br)cc2)c1C(=O)O,inactive,58.8%,80.4%,inactive,30.6,inactive
Oc1c(C(c2ccccn2)N2CCOCC2)ccc2cccnc12 (stereo not drawn),inactive,55.1%,70.9%,inactive,0,inactive
Cc1cc(NS(=O)(=O)c2ccc(Nc3nc(-c4sc(N)nc4C)cs3)cc2)no1,inactive,23.8%,58.3%,inactive,122,inactive
CN(C)c1ccc([C@@H]2[C@@H]([N+](=O)[O-])[C@H]3C=Cc4ccccc4N3[C@H]2C(=O)c2ccc(Cl)cc2)cc1,inactive,46.5%,60.6%,inactive,169,inactive
O=C(Nc1cccc(Cl)c1)Nc1ccnc(-c2cccnc2)n1,inactive,33.8%,72.8%,inactive,155,inactive
Cc1nc(-c2cnn(-c3ccccc3)c2)c2cc(C)oc2n1,inactive,61.7%,140%,inactive,140,inactive
CCOc1ccc2nc(SCc3ccc(CC(=O)O)cc3)c(C#N)cc2c1,inactive,28.4%,73.2%,inactive,201,inactive
O=C(CCc1nc2ccccc2[nH]c1=O)OCC(=O)N1CCc2ccccc21,inactive,36.8%,82.6%,inactive,280,inactive
O=C(O)C1(NCc2ccccc2Cl)CCCCC1,inactive,66%,91.3%,inactive,34.5,inactive
CCOC(=O)Cn1nnnc1C(CC)N(Cc1cccs1)Cc1cc2ccc(OC)cc2[nH]c1=O (stereo not drawn),inactive,97.8%,173%,inactive,194,inactive
CCOc1ccc(-n2c(C)nc3cc(C(=O)NCc4ccc5c(c4)OCO5)ccc32)cc1,inactive,41.7%,62.5%,inactive,163,inactive
CCOC(=O)c1ccc2ncc(-c3ccccc3)nc2c1,inactive,33.5%,79.4%,inactive,259,inactive
CCOC(=O)c1nn(-c2ccccc2)c(=O)cc1SC(C)C,inactive,51.2%,61.6%,inactive,204,inactive
Cc1cc(N/N=C/c2ccc(O)cc2O)nc(-c2ccccc2O)n1,inactive,40.3%,48.8%,inactive,143,inactive
COc1ccccc1N1CCN(S(=O)(=O)c2cccc(F)c2)CC1,inactive,49%,62.4%,inactive,213,inactive
O=S1(=O)N=C(N(CCO)/N=C/C=C/c2ccccc2)c2ccccc21,inactive,22.8%,35.3%,inactive,101,inactive
CC1Cc2ccccc2N1S(=O)(=O)c1cccc(C(=O)NCCCO)c1 (stereo not drawn),inactive,38.5%,85.5%,inactive,323,inactive

SMILES,outcome [1],"fluorescence, percent of control (lower = inhibition) [2]","GTP binding, percent of control [3]",outcome [4],"GTP binding signal, raw median fluorescence (lower = inhibition) (MCF (arbitrary fluorescence units)) [5]",outcome [6]
COc1cc(NS(=O)(=O)c2ccc(Nc3nc(-c4ccccc4)cs3)cc2)nc(OC)n1,inactive,40.7%,53.3%,inactive,138,inactive
COc1ccccc1OCCn1cc(C(=O)O)c2cc(C)ccc21,inactive,62.1%,212%,inactive,57.3,inactive
Cc1ccc(O)c(C(=O)c2cnn(C(=O)Cc3csc(C)n3)c2)c1,inactive,37%,86.3%,inactive,242,inactive
COc1ccc(-c2c(C)[nH]n3c(=O)c(Cc4ccccc4)c(C)nc23)cc1,inactive,33.9%,79%,inactive,217,inactive
CCC(C)N1C(=O)/C(=C/c2c(NCCCOC(C)C)nc3c(C)cccn3c2=O)SC1=S (stereo not drawn),inactive,130%,136%,inactive,244,inactive
N#CC(C#N)=C(Nc1ccc(F)cc1)SCc1cccc(Br)c1,inactive,45.8%,61.7%,inactive,181,inactive
CCOc1ccc(-n2c(SCC(=O)NC(C)CC)nc3n[nH]c(C)c3c2=N)cc1 (stereo not drawn),inactive,38.4%,48.1%,inactive,0,inactive
O=C(O)c1ccc(Nc2nc(-c3cc4ccccc4oc3=O)cs2)cc1O,inactive,29.2%,74.6%,inactive,177,inactive
Cc1cc(-c2n[nH]c(=S)n2/N=C/c2cc([N+](=O)[O-])ccc2Cl)n[nH]1,inactive,40.4%,54.8%,inactive,105,inactive
O=C(Cn1c(-c2cscn2)nc2ccccc21)Nc1cc(F)ccc1F,inactive,33.9%,75.9%,inactive,210,inactive
CCCOC(=O)NC1CCS(=O)(=O)C1 (stereo not drawn),inactive,99.8%,159%,inactive,198,inactive
Cc1cc(OCCn2cc(C(=O)O)c3ccccc32)ccc1Cl,inactive,58.3%,84.4%,inactive,28.3,inactive
O=c1[nH]cnc2c1C(c1ccccc1[N+](=O)[O-])c1c(nc[nH]c1=O)O2,inactive,38.6%,50%,inactive,113,inactive
COc1ccc(CN2CCN(CCc3ccccc3)C(CCO)C2)c(O)c1 (stereo not drawn),inactive,40.6%,82.3%,inactive,265,inactive
CC(C)c1nc2oc3c(=O)[nH]cnc3c2c2c1CCC2,inactive,80%,108%,inactive,138,inactive
COCc1cc(C)nc(N/N=C/c2ccc(-c3ccc(C(=O)O)c(Cl)c3)o2)c1C#N,inactive,30.6%,74.4%,inactive,180,inactive
O=C(O)c1ccc(CSCc2ccccc2Cl)o1,inactive,57.8%,79.8%,inactive,30.2,inactive
COc1cc(CCNc2ccc3nnc(-c4ccccc4)n3n2)cc(OC)c1OC,inactive,34.8%,44%,inactive,123,inactive
Nc1nc(N)c2sc3nc4c(cc3c2n1)CCC4,inactive,89.1%,126%,inactive,136,inactive
O=C(N/N=C/c1ccco1)c1ccc(C(=O)N/N=C/c2ccco2)o1,inactive,32.1%,72.4%,inactive,184,inactive
COc1ccc(C(=O)NC(=S)N2CC(C)OC(C)C2)cc1 (stereo not drawn),inactive,54.3%,68.1%,inactive,216,inactive

SMILES,outcome [1],"fluorescence, percent of control (lower = inhibition) [2]","GTP binding, percent of control [3]",outcome [4],"GTP binding signal, raw median fluorescence (lower = inhibition) (MCF (arbitrary fluorescence units)) [5]",outcome [6]
CCOC(=O)c1c2c3c(cccc3[nH]c1=O)C(=O)c1ccccc1-2,inactive,35.5%,77.9%,inactive,176,inactive
C=CCNc1nc(=S)[nH]c2cc(OC)c(OC)cc12,inactive,31.2%,69.1%,inactive,148,inactive
COC(=O)c1cc(NC(=O)c2cccc(Cl)c2)c(=O)oc1/C=C/Nc1cc(C)cc(C)c1,inactive,193%,237%,inactive,563,inactive
O=C(Nc1cc(S(=O)(=O)Nc2ccccc2Cl)ccc1O)c1sc2cc(Cl)ccc2c1Cl,inactive,35.5%,81.2%,inactive,248,inactive
COc1cc(/C=C2\SC(=Nc3ccc(O)cc3)NC2=O)cc(OC)c1O,inactive,36.9%,79.8%,inactive,267,inactive
Cn1c(NC(=S)Nc2ccccc2)nc2ccccc21,inactive,51.8%,63.9%,inactive,0,inactive
Cc1nn(CCc2nn[nH]n2)c2nc(-c3ccc(C4CCCCC4)cc3)cc(C(F)(F)F)c12,inactive,22.1%,79.4%,inactive,249,inactive
O=C(O)c1cccnc1SCc1cccc(Cl)c1,inactive,102%,117%,inactive,79.9,inactive
O=C(O)c1ccc(COc2cccc3ccccc23)o1,inactive,58.3%,89.1%,inactive,31.9,inactive
COc1cc2[nH]c(=S)nc(NC3CCCC3)c2cc1OC,inactive,25.9%,56.7%,inactive,124,inactive
COc1cc(C(=S)NC2CCCCC2)ccc1O,inactive,46.9%,62.4%,inactive,209,inactive
O=S(=O)(CC(CN1CCOCC1)N1CCOCC1)c1ccccc1 (stereo not drawn),inactive,43.3%,92.1%,inactive,310,inactive
O=C(COc1ncnc2cc([N+](=O)[O-])ccc12)NCc1ccc2c(c1)OCO2,inactive,42.7%,56.9%,inactive,118,inactive
COc1ccc2[nH]c3nc(SCC(=O)Nc4ccc5c(c4)OCO5)nnc3c2c1,inactive,70.4%,150%,inactive,164,inactive
COC(=O)c1ccc(COc2ccccc2/C=N/Nc2cccc(C(=O)O)c2)cc1,inactive,52.1%,100%,inactive,274,inactive
Clc1ccc(CN(Cc2ccc(Cl)cc2)c2nn[nH]n2)cc1,inactive,28.2%,85%,inactive,246,inactive
CCCCNC(=O)c1cc([N+](=O)[O-])[nH]n1,inactive,56.1%,74.5%,inactive,282,inactive
COc1ccc(-c2c3c(nc4sc5c(=O)[nH]c(C)nc5c24)CCC3)cc1,inactive,38.2%,49.1%,inactive,153,inactive
Cc1cc(C)cc(OCCSc2nc3ccccc3n2CC(=O)O)c1,inactive,58.4%,87.4%,inactive,31,inactive
CC(=O)c1ccc(N2CCN(C(=O)c3ccc4c(=O)n(-c5ccccc5)c(=O)[nH]c4c3)CC2)cc1,inactive,35.7%,84.8%,inactive,304,inactive
C=CCN1C(=NC(=O)CCCC(=O)O)SC2CS(=O)(=O)CC21 (stereo not drawn),inactive,38.3%,85.7%,inactive,312,inactive
